# Assay results as given in PubChem BioAssay (NCATS).
# “And” between values parts separate entries of the source, which are not always exact repeats. Identical values can stand only once. Records with an inconclusive call do not appear. The source made the active and inactive calls. Unless noted, the call rests on the fitted dose curve.
# Tests used:
# [1] = qHTS Assay for Lipid Storage Modulators (AID 1519); conditions: Drosophila S3 cells, BODIPY lipid droplet/cell ratio, laser cytometry, cells loaded with oleic acid; on activity change, negative = inhibition: on the % scale 0 is the no-effect control and ±100 the full control effect
# How it was run: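 Cells seeded at 5,000 per well were treated with compounds over a concentration series and loaded with oleic acid (400 uM, as added). Lipid droplet fluorescence (488 nm excitation, 500-530 nm channel) was read by laser-scanning cytometry and normalized to 20 uM Triacsin C.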
# [2] = Cell Viability - LYMP2-006 (AID 978; active means well fitted cell-killing curve with a large enough effect;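 further: potency means the concentration at half of the fitted maximal effect; cells exposed to compound for 24 hours; nearly all actives have a fitted effect of over 60% in size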)
# How it was run: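 In this cytotoxicity screen, the human lymphoblastoid line grew in complete medium with test compounds for 24 hr at 37 C. Cellular ATP served as the viability signal.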
# [3] = Cell Viability - LYMP2-007 (AID 979; active means well fitted cell-killing curve with a large enough effect;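 further: potency means the concentration at half of the fitted maximal effect; cells exposed to compound for 24 h before reading; nearly all actives have a fitted effect of over 60% in size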)
# How it was run: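 qHTS cytotoxicity: 2500 cells/well, 5 hr 37 C settle, compound 24 hr 37 C, CellTiter-Glo 30 min RT, luminescence. Decrease in ATP = toxicity. AC50 by standard Hill equation; tetraoctylammonium bromide positive control.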
# [4] = Cell Viability - LYMP2-008 (AID 980; active means well fitted cell-killing curve with a large enough effect; further: potency means the concentration at half of the fitted maximal effect; nearly all actives have a fitted effect of over 60% in size)
# How it was run: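 Luminescent ATP read-out (CellTiter-Glo, 30 min RT) after 24 hr compound exposure at 37 C of human lymphoblastoid cells in complete medium. Decrease in ATP taken as cytotoxicity; AC50 derived by standard Hill fit of qHTS concentration-response data.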
# [5] = Cell Viability - LYMP2-010 (AID 981; active means well fitted cell-killing curve with a large enough effect;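 further: potency means the concentration at half of the fitted maximal effect; cells exposed to compound for 24 hours at 37 °C; nearly all actives have a fitted effect of over 55% in size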)
# How it was run: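 qHTS cytotoxicity, 1536-well: 2500 cells/well, 5 hr settle, 24 hr compound at 37 C, CellTiter-Glo 30 min RT, luminescence read. Decrease in ATP = toxicity; AC50 via standard Hill equation. Positive control tetraoctylammonium bromide.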
# [6] = Cell Viability - LYMP2-012 (AID 982; active means well fitted cell-killing curve with a large enough effect;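 further: cellular ATP by luciferase luminescence where a drop means cytotoxicity; potency means the concentration at half of the fitted maximal effect; cells exposed to compound for one day before reading; nearly all actives have a fitted effect of over 55% in size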)
# [7] = Cell Viability - LYMP2-016 (AID 984; active means well fitted cell-killing curve with a large enough effect;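 further: potency means the concentration at half of the fitted maximal effect; cells exposed to compound for 24 hours at 37 °C; nearly all actives have a fitted effect of over 55% in size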)
# How it was run: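 Concentration-dependent ATP depletion measured in LYMP2-016 lymphoblastoid cells, 24 h, 37 C; luciferase-based luminescent detection; Hill-equation AC50.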
# [8] = Cell Viability - LYMP2-018 (AID 985; active means well fitted cell-killing curve with a large enough effect; further: potency means the concentration at half of the fitted maximal effect; nearly all actives have a fitted effect of over 50% in size)
# How it was run: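 2500 cells/well; 5 hr 37 C; cmpd 24 hr 37 C, complete medium; CellTiter-Glo 30 min RT; luminescence. Tetraoctylammonium bromide positive control. AC50 via Hill fit.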
# [9] = Cell Viability - LYMP2-022 (AID 987; active means well fitted cell-killing curve with a large enough effect; further: potency means the concentration at half of the fitted maximal effect; nearly all actives have a fitted effect of over 55% in size)
# How it was run: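 Luminescent ATP read-out (CellTiter-Glo, 30 min, RT) after 24 hr, 37 C compound exposure of 2500 human lymphoblastoid cells/well in complete medium. Cytotoxicity taken as concentration-dependent ATP loss; AC50 from standard Hill equation.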
# [10] = Cell Viability - LYMP1-002 - Assay at 24 hr (AID 993; active means well fitted cell-killing curve with a large enough effect; further: on the % scale 0 is the no-effect control and ±100 the full control effect)
# How it was run: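 CellTiter-Glo luminescence (intracellular ATP) after 24 h compound exposure, 37 C, in LYMP1-002 human lymphoblastoid cells; decreased ATP taken as cytotoxicity. AC50 from standard Hill fit of concentration-response curves.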
# [11] = Cell Viability - LYMP1-002 - Assay at 40 hr (AID 994; active means well fitted cell-killing curve with a large enough effect;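 further: 0% = DMSO only and full inhibition = 92 µM tetraoctylammonium bromide; nearly all actives have a fitted effect of over 60% in size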)
# How it was run: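 qHTS cytotoxicity; 2500 cells/well, 5 hr 37 C settle, compound 40 hr 37 C. CellTiter-Glo, 30 min RT, luminescence (ATP). Concentration-response, Hill fit → AC50. Pos. ctrl tetraoctylammonium bromide.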
# [12] = measured here: cell count channel max response
# [13] = measured here: lipid channel max response
structure (smiles),measurement,setting,value
O=C1c2ccccc2C(=O)C1c1ccccc1,"activity change, negative = inhibition",[1]; at 25.7 µM (top of the series),-0.708% (inactive)
same,"activity change, negative = inhibition",[1]; at 57.5 µM (top of the series),10.4% (inactive)
same,max response,[1]; [12],-13.1% and 15.4%
same,max response,[1]; [13],-14% and 33.1%
C/C=C(/C(=C/C)c1ccc(O)cc1)c1ccc(O)cc1,"activity change, negative = inhibition",[1]; at 57.5 µM (top of the series),15.3% (inactive)
same,max response,[1]; [12],6.35%
same,max response,[1]; [13],27.9%
CC(C)(CO)[C@@H](O)C(=O)NCCCO,"activity change, negative = inhibition",[1]; at 57.5 µM (top of the series),2.51% (inactive)
same,max response,[1]; [12],21.8%
same,max response,[1]; [13],22.3%
CC(C)(C(=O)c1cccnc1)c1cccnc1,"activity change, negative = inhibition",[1]; at 25.7 µM (top of the series),-6.04% (inactive)
same,max response,[1]; [12],-12.6%
same,max response,[1]; [13],-17.9%
CCN(CCCc1ccccc1)CCCc1ccccc1,"activity change, negative = inhibition",[1]; at 25.7 µM (top of the series),-2.55% (inactive)
same,"activity change, negative = inhibition",[1]; at 57.5 µM (top of the series),3.79% (inactive)
same,max response,[1]; [12],1.49% and 14.3%
same,max response,[1]; [13],-0.884% and 21.1%
CN=C(NC#N)NCCSCc1csc(N=C(N)N)n1,"activity change, negative = inhibition",[1]; at 57.5 µM (top of the series),3.24% (inactive)
same,max response,[1]; [12],-6.42%
same,max response,[1]; [13],-3.26%
NCCCC[C@H](N[C@@H](CCc1ccccc1)C(=O)O)C(=O)N1CCC[C@H]1C(=O)O,"activity change, negative = inhibition",[1]; at 25.7 µM (top of the series),0.781% (inactive)
same,max response,[1]; [12],1.7%
same,max response,[1]; [13],0.636%
Cc1ccc(C(=O)C(C)CN2CCCCC2)cc1 (configuration not stated),"activity change, negative = inhibition",[1]; at 57.5 µM (top of the series),1.11% (inactive)
same,max response,[1]; [12],7.21%
same,max response,[1]; [13],11.2%
CCCCOc1cc(C(=O)NCCN(CC)CC)c2ccccc2n1,"activity change, negative = inhibition",[1]; at 25.7 µM (top of the series),-1.17% (inactive)
same,"activity change, negative = inhibition",[1]; at 57.5 µM (top of the series),1.92% (inactive)
same,max response,[1]; [12],-8.72% and 19.1%
same,max response,[1]; [13],-8.39% and 23.8%
O=C(CCCN1CCC(O)(c2ccc(Br)cc2)CC1)c1ccc(F)cc1,"activity change, negative = inhibition",[1]; at 25.7 µM (top of the series),-4.42% (inactive)
same,max response,[1]; [12],-5.85%
same,max response,[1]; [13],-9.42%
C[C@H](O)C(=O)Nc1c(I)c(C(=O)NC(CO)CO)c(I)c(C(=O)NC(CO)CO)c1I,"activity change, negative = inhibition",[1]; at 25.7 µM (top of the series),-3.5% (inactive)
same,max response,[1]; [12],-8.47%
same,max response,[1]; [13],-9.62%
CCCCc1nc(Cl)c(CO)n1Cc1ccc(-c2ccccc2-c2nn[nH]n2)cc1,"activity change, negative = inhibition",[1]; at 57.5 µM (top of the series),9.33% (inactive)
same,max response,[1]; [12],13.8%
same,max response,[1]; [13],25.7%
Cc1c(N(C)CS(=O)(=O)O)c(=O)n(-c2ccccc2)n1C,"activity change, negative = inhibition",[1]; at 25.7 µM (top of the series),0.216% (inactive)
same,"activity change, negative = inhibition",[1]; at 57.5 µM (top of the series),9.06% (inactive)
same,max response,[1]; [12],-6.35% and 7.26%
same,max response,[1]; [13],-5.13% and 21%
CCN1CCC[C@H]1CNC(=O)c1c(OC)ccc(Br)c1OC,"activity change, negative = inhibition",[1]; at 25.7 µM (top of the series),-6.61% (inactive)
same,max response,[1]; [12],-13.5%
same,max response,[1]; [13],-15.4%
OCc1ccccc1O,"activity change, negative = inhibition",[1]; at 57.5 µM (top of the series),1.86% (inactive)
same,max response,[1]; [12],-8.44%
same,max response,[1]; [13],0.187%
CC(=O)N(O)CCCCCNC(=O)CCC(=O)N(O)CCCCCNC(=O)CCC(=O)N(O)CCCCCN,"activity change, negative = inhibition",[1]; at 25.7 µM (top of the series),-1.65% (inactive)
same,"activity change, negative = inhibition",[1]; at 57.5 µM (top of the series),6.43% (inactive)
same,max response,[1]; [12],-10.2% and 15.7%
same,max response,[1]; [13],-12.1% and 27.1%
CN1CCN(C(c2ccccc2)c2ccccc2)CC1,"activity change, negative = inhibition",[1]; at 25.7 µM (top of the series),-2.7% (inactive)
same,"activity change, negative = inhibition",[1]; at 57.5 µM (top of the series),7.26% (inactive)
same,max response,[1]; [12],-1.91% and 18%
same,max response,[1]; [13],-3.01% and 29.7%
C/C=C/c1ccc(OC)cc1,"activity change, negative = inhibition",[1]; at 57.5 µM (top of the series),9.09% (inactive)
same,max response,[1]; [12],9.56%
same,max response,[1]; [13],22.7%
CN(C)CCCOc1nn(Cc2ccccc2)c2ccccc12,"activity change, negative = inhibition",[1]; at 25.7 µM (top of the series),-3.69% (inactive)
same,max response,[1]; [12],1.49%
same,max response,[1]; [13],-2.83%
Cc1cc(=O)n(-c2ccccc2)n1C,"activity change, negative = inhibition",[1]; at 25.7 µM (top of the series),1.11% (inactive)
same,"activity change, negative = inhibition",[1]; at 57.5 µM (top of the series),0.266% (inactive)
same,max response,[1]; [12],-1.15% and 10.6%
same,max response,[1]; [13],1.09% and 14.3%
CC(=O)O[C@]1(C(C)=O)CC[C@H]2[C@@H]3C[C@H](C)C4=CC(=O)CC[C@]4(C)[C@H]3CC[C@@]21C,Potency,[2],39.8 µM (active)
same,Potency,[3],39.8 µM (active)
same,Potency,[4],39.8 µM (active)
same,Potency,[5],31.6 µM (active)
same,Potency,[6],31.6 µM (active)
same,Potency,[7],39.8 µM (active)
same,Potency,[8],39.8 µM (active)
same,Potency,[9],39.8 µM (active)
same,Potency,[10],inactive
same,Potency,[11],inactive
